# Measured values published in the supplement of paper PMC6411743.
# ± gives the standard deviation of the averaged measurements. Targets with the largest changes are over-represented here; the source holds about 5,400 in all.
# Compound: Nc1nc2c(ncn2[C@@H]2O[C@H](COP(=O)(O)OP(=O)(O)OP(=O)(O)O)[C@@H](O)[C@H]2O)c(=O)[nH]1 [guanosine triphosphate]
# Assay: NP40-soluble protein abundance relative to vehicle (solubility fold change) (ratio); higher = more soluble protein in presence of GTP
# Details: concentration: 0.5mM
# Method in brief: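 In three independent experiments, Jurkat crude lysate made by Dounce homogenisation was treated for 10 min at room temperature and then 3 min at 37 °C with eight concentrations ranging from 0.1 to 10 mM. It was then solubilised with 0.8% NP40 plus benzonase for 60 min at 4 °C and ultracentrifuged. The supernatant was TMT-labelled for LC-MS/MS, and each value is the fold change against the detergent-processed vehicle for the same replicate, using vsn-normalised intensities.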
# Sequence of UniProt Q969H8 (Q969H8 whole entry): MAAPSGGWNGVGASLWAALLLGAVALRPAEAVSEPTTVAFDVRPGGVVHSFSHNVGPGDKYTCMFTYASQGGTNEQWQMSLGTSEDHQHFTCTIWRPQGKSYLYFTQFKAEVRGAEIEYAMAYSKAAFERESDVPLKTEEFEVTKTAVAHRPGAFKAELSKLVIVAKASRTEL
# Sequence of UniProt Q9H6E4 (Q9H6E4 whole entry): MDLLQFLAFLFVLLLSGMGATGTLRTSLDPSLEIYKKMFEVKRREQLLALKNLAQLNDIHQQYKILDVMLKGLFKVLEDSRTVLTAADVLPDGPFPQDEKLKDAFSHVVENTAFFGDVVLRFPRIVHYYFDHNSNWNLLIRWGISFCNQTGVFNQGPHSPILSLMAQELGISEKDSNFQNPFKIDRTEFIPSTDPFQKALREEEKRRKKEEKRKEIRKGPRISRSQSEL
# Sequence of UniProt Q9UL25 (Q9UL25 whole entry): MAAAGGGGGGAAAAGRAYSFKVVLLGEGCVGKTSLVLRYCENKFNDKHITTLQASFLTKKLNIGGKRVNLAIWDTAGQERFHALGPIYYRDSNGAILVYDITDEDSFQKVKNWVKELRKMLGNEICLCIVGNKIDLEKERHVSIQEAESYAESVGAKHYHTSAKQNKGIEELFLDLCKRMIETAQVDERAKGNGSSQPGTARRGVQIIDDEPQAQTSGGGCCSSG
# Sequence of UniProt Q9BX67 (Q9BX67 whole entry): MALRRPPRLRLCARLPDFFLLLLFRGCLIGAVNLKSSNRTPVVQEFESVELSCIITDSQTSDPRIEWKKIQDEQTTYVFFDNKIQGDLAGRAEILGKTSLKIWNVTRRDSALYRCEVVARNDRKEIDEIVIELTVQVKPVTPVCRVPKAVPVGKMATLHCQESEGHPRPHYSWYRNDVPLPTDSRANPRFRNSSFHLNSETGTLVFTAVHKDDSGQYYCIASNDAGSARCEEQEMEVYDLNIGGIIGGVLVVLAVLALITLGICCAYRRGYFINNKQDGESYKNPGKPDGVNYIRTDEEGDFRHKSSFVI
# Sequence of UniProt Q9Y4P8 (Q9Y4P8 whole entry): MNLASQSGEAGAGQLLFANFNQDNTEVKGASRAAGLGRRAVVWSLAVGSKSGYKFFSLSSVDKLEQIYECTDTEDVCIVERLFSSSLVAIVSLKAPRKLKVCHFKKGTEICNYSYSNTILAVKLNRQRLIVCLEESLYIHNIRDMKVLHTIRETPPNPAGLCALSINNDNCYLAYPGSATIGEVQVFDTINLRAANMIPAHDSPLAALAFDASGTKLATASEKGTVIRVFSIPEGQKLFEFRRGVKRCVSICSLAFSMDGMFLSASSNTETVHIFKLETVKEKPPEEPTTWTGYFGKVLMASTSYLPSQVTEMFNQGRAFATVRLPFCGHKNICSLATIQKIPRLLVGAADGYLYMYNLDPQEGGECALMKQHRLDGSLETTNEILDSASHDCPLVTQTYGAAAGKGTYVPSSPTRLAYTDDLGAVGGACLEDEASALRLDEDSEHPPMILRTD
# Sequence of UniProt Q9UMX0 (Q9UMX0 whole entry): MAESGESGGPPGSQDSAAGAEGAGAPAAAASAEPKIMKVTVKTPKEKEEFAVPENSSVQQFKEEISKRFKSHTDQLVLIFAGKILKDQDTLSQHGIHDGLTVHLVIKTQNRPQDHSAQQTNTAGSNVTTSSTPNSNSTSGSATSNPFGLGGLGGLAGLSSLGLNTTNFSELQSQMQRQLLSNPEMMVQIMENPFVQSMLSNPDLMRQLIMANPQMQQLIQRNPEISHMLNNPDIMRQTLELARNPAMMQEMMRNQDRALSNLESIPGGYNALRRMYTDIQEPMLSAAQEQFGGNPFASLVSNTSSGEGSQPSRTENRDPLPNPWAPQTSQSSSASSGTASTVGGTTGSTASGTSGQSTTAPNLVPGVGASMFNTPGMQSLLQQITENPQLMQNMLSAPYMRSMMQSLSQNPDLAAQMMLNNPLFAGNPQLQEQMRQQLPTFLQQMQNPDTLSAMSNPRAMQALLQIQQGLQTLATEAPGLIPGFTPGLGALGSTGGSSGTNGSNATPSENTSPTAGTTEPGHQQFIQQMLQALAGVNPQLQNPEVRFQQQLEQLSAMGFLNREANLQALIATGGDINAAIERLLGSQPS
# Sequence of UniProt Q9NX40 (Q9NX40 whole entry): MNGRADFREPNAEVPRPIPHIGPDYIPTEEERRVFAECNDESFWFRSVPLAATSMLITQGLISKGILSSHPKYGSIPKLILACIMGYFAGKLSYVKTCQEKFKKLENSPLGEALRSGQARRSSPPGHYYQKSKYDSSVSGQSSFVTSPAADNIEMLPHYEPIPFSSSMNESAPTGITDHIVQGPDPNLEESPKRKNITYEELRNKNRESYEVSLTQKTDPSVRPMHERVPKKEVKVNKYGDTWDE
# Sequence of UniProt Q99707 (Q99707 whole entry): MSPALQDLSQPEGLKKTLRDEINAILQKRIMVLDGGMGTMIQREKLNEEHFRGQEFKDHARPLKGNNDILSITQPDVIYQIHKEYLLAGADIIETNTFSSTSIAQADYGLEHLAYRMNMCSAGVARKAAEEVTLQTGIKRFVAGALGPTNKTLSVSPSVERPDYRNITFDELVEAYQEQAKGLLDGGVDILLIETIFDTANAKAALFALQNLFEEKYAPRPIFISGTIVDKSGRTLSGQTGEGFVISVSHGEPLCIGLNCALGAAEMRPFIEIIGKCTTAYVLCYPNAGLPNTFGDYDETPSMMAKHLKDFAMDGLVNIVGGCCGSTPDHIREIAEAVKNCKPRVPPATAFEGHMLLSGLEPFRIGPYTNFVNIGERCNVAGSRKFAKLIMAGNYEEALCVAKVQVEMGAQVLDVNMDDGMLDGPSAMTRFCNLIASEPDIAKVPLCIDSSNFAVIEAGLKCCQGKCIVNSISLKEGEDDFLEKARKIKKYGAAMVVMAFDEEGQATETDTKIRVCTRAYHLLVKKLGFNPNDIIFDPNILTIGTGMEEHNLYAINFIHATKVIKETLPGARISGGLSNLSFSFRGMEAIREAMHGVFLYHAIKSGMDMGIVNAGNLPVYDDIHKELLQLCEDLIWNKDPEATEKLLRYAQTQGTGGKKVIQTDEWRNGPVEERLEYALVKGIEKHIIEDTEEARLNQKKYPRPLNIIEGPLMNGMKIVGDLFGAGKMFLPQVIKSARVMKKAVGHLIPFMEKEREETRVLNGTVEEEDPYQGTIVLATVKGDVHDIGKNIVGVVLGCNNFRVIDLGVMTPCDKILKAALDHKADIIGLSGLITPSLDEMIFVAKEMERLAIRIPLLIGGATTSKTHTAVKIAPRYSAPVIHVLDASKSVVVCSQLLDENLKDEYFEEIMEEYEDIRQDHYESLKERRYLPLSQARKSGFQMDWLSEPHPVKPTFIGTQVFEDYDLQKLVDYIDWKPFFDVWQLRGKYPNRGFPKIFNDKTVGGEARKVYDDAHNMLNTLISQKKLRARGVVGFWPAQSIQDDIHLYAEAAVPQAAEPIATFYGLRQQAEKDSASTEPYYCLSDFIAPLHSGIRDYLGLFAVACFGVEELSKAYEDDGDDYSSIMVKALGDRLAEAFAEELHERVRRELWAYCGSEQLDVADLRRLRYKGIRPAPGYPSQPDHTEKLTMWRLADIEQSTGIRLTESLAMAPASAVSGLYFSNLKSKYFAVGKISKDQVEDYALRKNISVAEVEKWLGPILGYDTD
# Sequence of UniProt Q9NYL9 (Q9NYL9 whole entry): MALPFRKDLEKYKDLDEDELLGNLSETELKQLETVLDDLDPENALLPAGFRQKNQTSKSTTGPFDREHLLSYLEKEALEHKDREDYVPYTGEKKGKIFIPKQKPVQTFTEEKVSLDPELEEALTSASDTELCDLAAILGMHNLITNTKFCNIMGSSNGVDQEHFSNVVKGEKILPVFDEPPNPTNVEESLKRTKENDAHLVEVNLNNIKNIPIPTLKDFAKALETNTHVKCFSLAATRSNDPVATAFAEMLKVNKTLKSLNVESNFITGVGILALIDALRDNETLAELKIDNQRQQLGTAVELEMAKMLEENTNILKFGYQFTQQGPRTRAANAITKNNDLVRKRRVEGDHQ
# Sequence of UniProt Q9NY12 (Q9NY12 whole entry): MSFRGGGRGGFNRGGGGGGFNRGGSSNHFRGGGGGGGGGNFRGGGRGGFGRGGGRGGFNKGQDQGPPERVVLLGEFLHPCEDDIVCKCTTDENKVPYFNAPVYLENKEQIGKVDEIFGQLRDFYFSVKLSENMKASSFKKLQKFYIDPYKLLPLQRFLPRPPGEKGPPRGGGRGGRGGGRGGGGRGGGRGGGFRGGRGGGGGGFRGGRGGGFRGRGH
# Sequence of UniProt Q9UKA9 (Q9UKA9 whole entry): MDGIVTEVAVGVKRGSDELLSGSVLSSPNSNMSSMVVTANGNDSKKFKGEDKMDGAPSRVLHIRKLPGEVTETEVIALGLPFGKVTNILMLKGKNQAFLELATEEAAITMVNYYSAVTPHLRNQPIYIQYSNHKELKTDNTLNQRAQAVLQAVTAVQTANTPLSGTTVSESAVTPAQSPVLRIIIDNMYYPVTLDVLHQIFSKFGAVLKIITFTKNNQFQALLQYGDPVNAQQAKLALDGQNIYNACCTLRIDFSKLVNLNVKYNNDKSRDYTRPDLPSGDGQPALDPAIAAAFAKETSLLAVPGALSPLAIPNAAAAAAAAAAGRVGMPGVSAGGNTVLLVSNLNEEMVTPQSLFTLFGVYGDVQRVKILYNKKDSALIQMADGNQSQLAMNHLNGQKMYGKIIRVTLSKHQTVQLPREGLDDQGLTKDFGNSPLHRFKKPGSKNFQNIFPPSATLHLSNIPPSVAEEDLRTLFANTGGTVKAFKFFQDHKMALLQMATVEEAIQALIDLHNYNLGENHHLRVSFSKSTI
# Sequence of UniProt Q9NS23 (Q9NS23 whole entry): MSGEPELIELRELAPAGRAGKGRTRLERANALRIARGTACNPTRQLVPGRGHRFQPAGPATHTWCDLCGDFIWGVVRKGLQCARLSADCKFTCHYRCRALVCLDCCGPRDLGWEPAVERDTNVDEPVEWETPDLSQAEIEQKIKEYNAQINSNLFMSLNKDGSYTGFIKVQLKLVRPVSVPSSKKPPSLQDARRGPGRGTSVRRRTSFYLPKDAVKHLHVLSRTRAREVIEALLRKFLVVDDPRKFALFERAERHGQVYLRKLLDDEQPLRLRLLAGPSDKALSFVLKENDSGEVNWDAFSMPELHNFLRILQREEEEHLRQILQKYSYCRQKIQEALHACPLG
row,Target,NP40-soluble protein abundance
1,UniProt Q9UKV8,1.14 ± 0.053
2,UniProt Q9NY12|Q9NY12-2,1.06 ± 0.12
3,UniProt Q9UKA9|Q9UKA9-4,0.985 ± 0.025
4,TMOD3 (UniProt Q9NYL9),0.855 ± 0.044
5,UniProt Q96L91|Q96L91-2|Q96L91-3|Q96L91-5,1.06 ± 0.04
6,RAB21 (UniProt Q9UL25),0.967 ± 0.036
7,OCIAD1 (UniProt Q9NX40),0.9 ± 0.044
8,UniProt Q93052|A0A087WZF1|C9JXK9,0.946 ± 0.086
9,UniProt Q99707|Q99707-2,1.01 ± 0.062
10,CCDC134 (UniProt Q9H6E4),0.893 ± 0.1
11,UniProt Q9BX67,0.954 ± 0.065
12,UniProt Q969H8,0.949 ± 0.034
13,UniProt Q9UMX0|Q9UMX0-2,0.998 ± 0.015
14,UniProt Q9Y4P8|Q9Y4P8-4|Q9Y4P8-6,1.01 ± 0.028
15,UniProt Q9NS23|Q9NS23-2|Q9NS23-3|Q9NS23-4|Q9NS23-5,1.03 ± 0.098

# Same assay, conditions: concentration: 1mM
row,Target,NP40-soluble protein abundance
1,UTP18 (UniProt Q9Y5J1),1.13 ± 0.091
2,DDX18 (UniProt Q9NVP1),1.08 ± 0.021
3,STUB1 (UniProt Q9UNE7),1.02 ± 0.1
4,NCAPG (UniProt Q9BPX3),0.986 ± 0.03
5,UniProt Q96EM0,0.869 ± 0.093
6,XRN2 (UniProt Q9H0D6),0.974 ± 0.017
7,HIRIP3 (UniProt Q9BW71),1.01 ± 0.1
8,X5CMH5 (UniProt Q03519),0.978 ± 0.028
9,PGAM5 (UniProt Q96HS1),1.18 ± 0.14
10,FN3KRP (UniProt Q9HA64),0.927 ± 0.032
11,UniProt Q9UJX5|Q9UJX5-3|Q9UJX5-2,1.15 ± 0.19
12,UniProt Q9Y2A7|Q9Y2A7-2,0.972 ± 0.055
13,UniProt Q96MT7-2,1 ± 0.093
14,UniProt Q969P0|Q969P0-3,0.961 ± 0.07
15,UniProt Q9UII2,1.01 ± 0.078
16,NHP2 (UniProt Q9NX24),1.02 ± 0.069
17,DMAP1 (UniProt Q9NPF5),1.11 ± 0.079
18,UniProt Q96T23|Q96T23-2,1.25 ± 0.014
19,WDR3 (UniProt Q9UNX4),1.13 ± 0.061

row,Target,NP40-soluble protein abundance
1,UniProt Q9NVI7-2,1.34 ± 0.083
2,UniProt Q9NW08|Q9NW08-2,1.09 ± 0.12
3,UniProt Q9NVK5|Q9NVK5-2,1.16 ± 0.17
4,UniProt Q9BTY7,1.07 ± 0.088
5,UniProt Q9UKV8,1.06 ± 0.045
6,UniProt Q9NY12|Q9NY12-2,1.17 ± 0.2
7,UniProt Q9UKA9|Q9UKA9-4,1.01 ± 0.014
8,TMOD3 (UniProt Q9NYL9),1.03 ± 0.039
9,UniProt Q96L91|Q96L91-2|Q96L91-3|Q96L91-5,1.12 ± 0.03
10,RAB21 (UniProt Q9UL25),0.87 ± 0.016
11,OCIAD1 (UniProt Q9NX40),1.01 ± 0.016
12,UniProt Q93052|A0A087WZF1|C9JXK9,0.944 ± 0.072
13,UniProt Q99707|Q99707-2,0.987 ± 0.015
14,CCDC134 (UniProt Q9H6E4),0.944 ± 0.089
15,UniProt Q9BX67,0.965 ± 0.026
16,UniProt Q969H8,0.884 ± 0.026
17,UniProt Q9UMX0|Q9UMX0-2,1.09 ± 0.11
18,UniProt Q9Y4P8|Q9Y4P8-4|Q9Y4P8-6,0.976 ± 0.11
19,UniProt Q9NS23|Q9NS23-2|Q9NS23-3|Q9NS23-4|Q9NS23-5,1.04 ± 0.051
